Source: PubChem BioAssay AID1259313 (Sanford-Burnham Center for Chemical Genomics, 2017)
The whole screen tested about 340,000 compounds, of which about 8,500 (2.5%) were called active. The sample holds actives, similar compounds and a random draw of the others, so the mix is not that of the screen. A number with no mark means an inactive call.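 Rule for the calls: active = melting temperature shift of at least 10% of the positive control shift, at one fixed dose; inactive = the rest.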

Tested on: Glutamate receptor ionotropic, NMDA 3A (GRIN3A) ligand-binding domain
Experiment: binders of NR3A ligand-binding domain, primary screen, biophysical, differential scanning fluorimetry, uHTS (AID 1259313)
Conditions: NR3A LBD differential scanning fluorimetry, at 25 µM, hits give high values, 0% = protein alone, 100% = glycine-bound protein

How did the Tm shift relative to glycine control turn out when CC(CNC(=O)Cn1cnc2c(OCc3ccccc3)ncnc21)c1ccccc1 (stereo not drawn) was run?
The Tm shift relative to glycine control was 16.8% (active).

How did the Tm shift relative to glycine control turn out when O=C(Nc1ccc2c(c1)CCC2)c1cccc(S(=O)(=O)N2CCN(c3ccc(F)cc3)CC2)c1 was run?
The Tm shift relative to glycine control was 2.49%.

Which Tm shift relative to glycine control does the source give for CCN(CC)C(=O)CSC(Nc1cccc(F)c1)=C(C#N)C#N here?
The Tm shift relative to glycine control was 11.7% (active).

How did the Tm shift relative to glycine control turn out when Cc1csc(NC(=O)c2ccc(-c3ccc(Cl)cc3Cl)o2)n1 was run?
The Tm shift relative to glycine control was -7.24%.

Cc1ccc(C(=O)Nc2ccccc2-c2ccccc2)cc1S(=O)(=O)Nc1ccccc1 was tested. Which Tm shift relative to glycine control did it give?
The Tm shift relative to glycine control was 9.58%.

With COc1ccc(Nc2ccc3ccccc3c2)cc1 as the compound, how does the Tm shift relative to glycine control read?
The Tm shift relative to glycine control was 1.95%.

O=C(CC1(O)C(=O)N(CN2CCOCC2)c2ccccc21)c1ccccc1 (stereo not drawn) was tested. Which Tm shift relative to glycine control did it give?
The Tm shift relative to glycine control was 27.8% (active).

With O=C(Nc1nnc(SCc2ccc(Cl)cc2Cl)s1)C1COc2ccccc2O1 (stereo not drawn) as the compound, how does the Tm shift relative to glycine control read?
The Tm shift relative to glycine control was 15.3% (active).

How did the Tm shift relative to glycine control turn out when Cc1cccc(Nc2nc(NCCO)nc(N3CCCC3)n2)c1 was run?
The Tm shift relative to glycine control was -4.68%.

How did the Tm shift relative to glycine control turn out when Cc1ccc2nc(/C(C#N)=C\c3ccc(OC(=O)c4cccs4)cc3)[nH]c2c1 was run?
Its Tm shift relative to glycine control is -1.46%.

Which Tm shift relative to glycine control does the source give for CNC(=S)N/N=C/c1cn(Cc2ccc(C)cc2)c2ccccc12 here?
Its Tm shift relative to glycine control is -1.66%.

How did the Tm shift relative to glycine control turn out when Cc1ccc(CN2CCC(N3CCC(C(=O)NCC4CCCO4)CC3)CC2)o1 (stereo not drawn) was run?
Its Tm shift relative to glycine control is 0.34%.

How did the Tm shift relative to glycine control turn out when Cc1ccc(-c2nn(-c3ccccc3)cc2C(=O)NC2CCC(O)CC2)cc1 (stereo not drawn) was run?
The Tm shift relative to glycine control was -1.68%.

Which Tm shift relative to glycine control does the source give for CC(=O)c1c(C)[nH]c(C(=O)OCC(=O)Nc2sc3c(c2C#N)CCCC3)c1C here?
Its Tm shift relative to glycine control is 4.13%.

COC(=O)C(C)Oc1ccc2c(c1)O/C(=C\c1cccc(Br)c1)C2=O (stereo not drawn) was tested. Which Tm shift relative to glycine control did it give?
The Tm shift relative to glycine control was -2.66%.

With CC1(c2ccccc2)NC(=O)N(CC(=O)Nc2cc(Cl)ccc2N2CCOCC2)C1=O (stereo not drawn) as the compound, how does the Tm shift relative to glycine control read?
Its Tm shift relative to glycine control is 0.96%.

How did the Tm shift relative to glycine control turn out when CCn1c(SCc2cccc(C(=O)O)c2)nnc1-c1ccc(Cl)cc1 was run?
Its Tm shift relative to glycine control is -0.55%.

How did the Tm shift relative to glycine control turn out when COc1ccc(C2OCC3(CO2)SC(=O)NC3=O)cc1OC (stereo not drawn) was run?
The Tm shift relative to glycine control was -1.38%.

Which Tm shift relative to glycine control does the source give for CCCC(=O)NC(=S)Nc1ccc(CN2CCOCC2)cc1 here?
Its Tm shift relative to glycine control is 1.2%.

How did the Tm shift relative to glycine control turn out when COc1cc2[nH]c(=S)n(Cc3ccc(C)o3)c(=O)c2cc1OC was run?
The Tm shift relative to glycine control was 13.2% (active).

Which Tm shift relative to glycine control does the source give for COc1ccc(C(C(O)C(=O)c2c[nH]c3ccccc23)N2CCN(c3ccccc3)CC2)cc1 (stereo not drawn) here?
Its Tm shift relative to glycine control is -1.26%.

Which Tm shift relative to glycine control does the source give for CCOC(=O)CNc1nc(Cl)nc(Nc2ccccc2)n1 here?
Its Tm shift relative to glycine control is -0.5%.

With COc1ccc(CC(=O)Nc2c(C(N)=O)oc3ccccc23)cc1 as the compound, how does the Tm shift relative to glycine control read?
The Tm shift relative to glycine control was 16.1% (active).

CCOc1ccccc1N1CCN(C(=S)Nc2ccc(S(N)(=O)=O)cc2)CC1 was tested. Which Tm shift relative to glycine control did it give?
Its Tm shift relative to glycine control is 31.7% (active).

CCn1c(Cc2cccs2)nnc1SCC(=O)c1ccc(C)cc1 was tested. Which Tm shift relative to glycine control did it give?
Its Tm shift relative to glycine control is 11.2% (active).

COc1ccc(CN(C)Cc2nc3cc(OC)c(OC)cc3c(=O)[nH]2)c(OC)c1 was tested. Which Tm shift relative to glycine control did it give?
Its Tm shift relative to glycine control is -1.12%.

How did the Tm shift relative to glycine control turn out when C/C(N)=C(/C#N)C(=O)COC(=O)c1cc(-c2ccc(C)cc2)nc2ccccc12 was run?
Its Tm shift relative to glycine control is -1.48%.

Cc1cccc(NC(=S)NC23CN4CN(CN(C4)C2)C3)c1 was tested. Which Tm shift relative to glycine control did it give?
Its Tm shift relative to glycine control is -2.24%.

CN(CC(=O)Nc1ccc(OC(F)F)cc1)S(=O)(=O)/C=C/c1ccccc1 was tested. Which Tm shift relative to glycine control did it give?
Its Tm shift relative to glycine control is -9.87%.

Nc1nc(SCc2ccc([N+](=O)[O-])cc2)c2ncn(C3OC(CO)C(O)C3O)c2n1 (stereo not drawn) was tested. Which Tm shift relative to glycine control did it give?
The Tm shift relative to glycine control was 1.21%.

Which Tm shift relative to glycine control does the source give for O=C(c1ccco1)N1CCN=C1SCc1cccc(Cl)c1 here?
The Tm shift relative to glycine control was 0.08%.

Brc1ccc(-c2csc(N/N=C/c3cccnc3)n2)cc1 was tested. Which Tm shift relative to glycine control did it give?
Its Tm shift relative to glycine control is 3.34%.

How did the Tm shift relative to glycine control turn out when CCC(C(=O)NCCC(C)C)N(Cc1ccccc1Cl)C(=O)c1snc(C(N)=O)c1N (stereo not drawn) was run?
Its Tm shift relative to glycine control is -0.19%.

How did the Tm shift relative to glycine control turn out when O=C(COC(=O)c1cc(=O)[nH]c2ccccc12)NCc1cccc(Cl)c1 was run?
Its Tm shift relative to glycine control is -0.85%.

Which Tm shift relative to glycine control does the source give for CC(=O)c1ccc(OCCCC(=O)Nc2ccc(C)c(S(=O)(=O)N3CCOCC3)c2)cc1 here?
The Tm shift relative to glycine control was 1.04%.

O=C(CN1CCc2ccccc21)NC(c1ccccc1)c1ccccc1 was tested. Which Tm shift relative to glycine control did it give?
Its Tm shift relative to glycine control is -10.2%.

Which Tm shift relative to glycine control does the source give for O=C(NCC1COc2ccccc2O1)C1(c2ccccc2)CCCC1 (stereo not drawn) here?
Its Tm shift relative to glycine control is -1.37%.

For S=c1[nH]nc(-c2cccs2)n1/N=C/c1cn(-c2ccccc2)nc1-c1ccc(Cl)cc1, which Tm shift relative to glycine control is on record?
Its Tm shift relative to glycine control is 15.2% (active).

How did the Tm shift relative to glycine control turn out when CCOC(=O)c1ccc(-n2c(CCC(=O)O)ccc2-c2ccccc2)cc1 was run?
The Tm shift relative to glycine control was 0.18%.

Which Tm shift relative to glycine control does the source give for N#Cc1cccc(CSc2nnc(CCCO)n2-c2ccccc2)c1 here?
The Tm shift relative to glycine control was -2.26%.

How did the Tm shift relative to glycine control turn out when O=C(Nc1ccccc1)c1cc2ccccc2[nH]1 was run?
The Tm shift relative to glycine control was 20.5% (active).

For O=C(NC(=O)c1cc(OCC(F)(F)F)ccc1OCC(F)(F)F)Nc1ccccc1, which Tm shift relative to glycine control is on record?
The Tm shift relative to glycine control was -0.36%.

With Cc1ccccc1NC(=S)NNC(=O)c1cccc(Br)c1 as the compound, how does the Tm shift relative to glycine control read?
Its Tm shift relative to glycine control is -6.22%.

With CCN(c1ccccc1)S(=O)(=O)c1cccc(C(=O)NCc2ccccc2CN2CCOCC2)c1 as the compound, how does the Tm shift relative to glycine control read?
Its Tm shift relative to glycine control is 2.34%.

How did the Tm shift relative to glycine control turn out when CCOc1cc(NS(=O)(=O)c2ccc(OC)cc2)c(OCC)cc1NC(C)=O was run?
The Tm shift relative to glycine control was 1.23%.

Which Tm shift relative to glycine control does the source give for CCOc1ccccc1-c1cc(C(=O)N/N=C(\C)c2cccnc2)c2ccccc2n1 here?
Its Tm shift relative to glycine control is -0.86%.

With COc1cc(/C=N/O)cc(Br)c1OCc1cccc(Cl)c1 as the compound, how does the Tm shift relative to glycine control read?
The Tm shift relative to glycine control was 9.46%.

For O=C(NCc1ccc2c(c1)OCO2)C12CC3CC(CC(C3)C1)C2, which Tm shift relative to glycine control is on record?
Its Tm shift relative to glycine control is -0.27%.

Which Tm shift relative to glycine control does the source give for CC1CN(C(=O)COC(=O)c2cccc(NS(=O)(=O)c3ccccc3)c2)CC(C)O1 (stereo not drawn) here?
The Tm shift relative to glycine control was 2.04%.

COc1ccc(CNC(=O)CCCn2nc(C)c([N+](=O)[O-])c2C)cc1 was tested. Which Tm shift relative to glycine control did it give?
The Tm shift relative to glycine control was 2.36%.

How did the Tm shift relative to glycine control turn out when COCC(C)NC(=O)c1ccc(-n2nc(C(F)(F)F)cc2-c2cccs2)cc1 (stereo not drawn) was run?
Its Tm shift relative to glycine control is -0.17%.

COC(=O)c1sc(N)c(C(=O)OC)c1COC(=O)CNS(=O)(=O)c1ccc(C)cc1 was tested. Which Tm shift relative to glycine control did it give?
Its Tm shift relative to glycine control is 13.2% (active).

For CNS(=O)(=O)c1ccc(NC(=O)Nc2ccc3c(c2)OCO3)cc1, which Tm shift relative to glycine control is on record?
Its Tm shift relative to glycine control is 11.2% (active).

With Cc1ccc(-c2nnc(C)c(N3CC(C)OC(C)C3)n2)cc1 (stereo not drawn) as the compound, how does the Tm shift relative to glycine control read?
The Tm shift relative to glycine control was -2.74%.

Which Tm shift relative to glycine control does the source give for O=C(NCCOc1ccccc1F)Nc1ccc(Br)cc1 here?
Its Tm shift relative to glycine control is 16.4% (active).

How did the Tm shift relative to glycine control turn out when CCOC(=O)c1cccc(NC(=O)C2CCCN(S(=O)(=O)c3cnc[nH]3)C2)c1 (stereo not drawn) was run?
The Tm shift relative to glycine control was -1.2%.

With CC(C)NC(=O)CCCn1c(=S)[nH]c2cc3c(cc2c1=O)OCO3 as the compound, how does the Tm shift relative to glycine control read?
The Tm shift relative to glycine control was -1.68%.

How did the Tm shift relative to glycine control turn out when Cc1ccc(NC(=O)CN(C)Cc2ccc(F)cc2)c([N+](=O)[O-])c1 was run?
Its Tm shift relative to glycine control is 12.7% (active).

For CCCN(C(=O)CSc1nnc(N)s1)c1c(N)n(Cc2ccccc2)c(=O)[nH]c1=O, which Tm shift relative to glycine control is on record?
The Tm shift relative to glycine control was 5.76%.

CCC1(CC)NC(=O)N(Cc2nc3ccccc3s2)C1=O was tested. Which Tm shift relative to glycine control did it give?
The Tm shift relative to glycine control was -0.61%.

With N#Cc1c(N)sc2c1CCN(C(=O)OCc1ccccc1)C2 as the compound, how does the Tm shift relative to glycine control read?
The Tm shift relative to glycine control was -2.92%.

O=C(NNC(=O)c1ccccc1O)c1ccccc1O was tested. Which Tm shift relative to glycine control did it give?
Its Tm shift relative to glycine control is 2.79%.

How did the Tm shift relative to glycine control turn out when Cn1cccc1/C=C1\SC(=S)N(NC(=O)c2ccc(Cl)cc2)C1=O was run?
The Tm shift relative to glycine control was 8.58%.

How did the Tm shift relative to glycine control turn out when O=c1c2ccccc2nc2n1C(CSc1ccc(F)cc1)CN2 (stereo not drawn) was run?
Its Tm shift relative to glycine control is -3.8%.

Which Tm shift relative to glycine control does the source give for O=C(Nc1ccc(OC(F)(F)F)cc1)c1ccc2c(c1)no[n+]2[O-] here?
Its Tm shift relative to glycine control is -3.76%.

For Cc1nc(N)nc(SCc2ccc([N+](=O)[O-])cc2)c1N, which Tm shift relative to glycine control is on record?
The Tm shift relative to glycine control was 1.88%.

Which Tm shift relative to glycine control does the source give for Cc1cc(C)c(OCC(=O)N(Cc2cccs2)C2CCS(=O)(=O)C2)c(C)c1 (stereo not drawn) here?
The Tm shift relative to glycine control was -2.05%.

Which Tm shift relative to glycine control does the source give for COc1ccc(N(CC(=O)NC2CCCCCCC2)S(=O)(=O)c2c(C)nn(C)c2C)cc1 here?
The Tm shift relative to glycine control was -1.2%.
